These results are taken from PubChem BioAssay AID720690 (Broad Institute, 2013).

Results with a measured potency or affinity are listed apart. A number with no mark means an inactive call.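 Rule for the calls: active = every repeat run showing a signal drop whose fitted half-maximal concentration is at most twice the top tested concentration; inconclusive = repeat runs disagree, or flat partial drop, or poor fit; inactive = the rest.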

This experiment can be described thus: general mammalian cell viability loss – activator set, cherry-pick, cytotoxicity control for miR-122 modulator project, dose response (AID 720690).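 Note: 0% = neutral control wells and -100% = MG132 cytotoxic control wells.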 To be noted: HEK293T viability, CellTiter-Glo luminescence, 48 h; series mostly up to 26 µM; activity change, negative = cytotoxicity: at the top concentration.
Turning to `CCn1nnnc1SCC(=O)Nc1nnc(C(C)C)s1`, the “activity change, negative = cytotoxicity” value was 10.6%.
As for `C[C@@H]1CN([C@@H](C)CO)C(=O)c2cc(NS(=O)(=O)c3ccc(F)cc3)ccc2O[C@@H]1CN(C)Cc1ccc(-c2ccccc2)cc1`, the “activity change, negative = cytotoxicity” value is -22.7%.
The figure for `CC(C)NC(=O)N(C)C[C@H]1Oc2cc(C#C[C@H](C)O)ccc2S(=O)(=O)N([C@@H](C)CO)C[C@H]1C` is -2.83%.
With `COCC(=O)NC[C@@H]1[C@H](c2ccc(C3=CCCC3)cc2)[C@H](CO)N1C(=O)C1CC1` the figure was -13.9%; with `CCN(C[C@H]1[C@H](c2ccccc2)[C@@H](CO)N1C(=O)C1CC1)C(=O)NC1CCCC1`, -0.731%.
On to `O=C(Nc1ccccc1F)N1C[C@H]2[C@@H](c3ccccc31)[C@@H](CO)N2C(=O)C1CC1`, for which the “activity change, negative = cytotoxicity” value is -1.84%.
Consider `Cc1nn(C)cc1NC(=O)C[C@@H]1CC[C@@H]2[C@H](COc3ccc(NC(=O)Nc4cccc(Cl)c4)cc3C(=O)N2C)O1`, for which the “activity change, negative = cytotoxicity” value was 5.79%.
Take `CN1C(=O)c2cc(NC(=O)Nc3cccc(Cl)c3)ccc2OC[C@H]2O[C@H](CC(=O)NCCc3ccncc3)CC[C@H]21`: the “activity change, negative = cytotoxicity” value is -1.57%.
The figure for `CC(C)C#Cc1ccc2c(c1)O[C@H](CN(C)C(=O)c1ccncc1)[C@H](C)CN([C@H](C)CO)S2(=O)=O` is 1.9%; for `COc1cccc(C(=O)Nc2ccc3c(c2)C(=O)N(C)[C@@H]2CC[C@H](CC(=O)NCc4ccc(F)cc4)O[C@@H]2CO3)c1` it is -25.6%; for `CC(=O)N(C[C@@H]1N[C@@H](CO)[C@H]1c1ccc(-c2ccccc2)cc1)C(C)C` it is -5.09%.
The figure for `CC(=O)N1[C@@H](CO)[C@@H](c2ccccc2)[C@@H]1CNC(=O)CN1CCOCC1` is -2.04%; for `CN1C(=O)c2cc(NC(=O)c3cccc(F)c3)ccc2OC[C@H]2O[C@H](CC(=O)NC3CCC3)CC[C@@H]21` it is -9.72%; for `COCCN(C[C@@H]1[C@H](c2ccccc2)[C@@H](CO)N1C(=O)C1CCC1)C(C)=O` it is -9.91% [at 23.5 µM].
With `C[C@H](CO)N1C[C@H](C)[C@@H](CN(C)C(=O)C2CCOCC2)Oc2cc(C#Cc3ccncc3)ccc2S1(=O)=O` the figure was -19.7%.
With `COCCN(C[C@@H]1[C@@H](c2ccccc2)[C@H](CO)N1C(=O)C1CC1)C(C)=O`, the “activity change, negative = cytotoxicity” value is -9.14%.
With `COCCN(C[C@H]1[C@H](c2ccccc2)[C@@H](CO)N1C(=O)C1CCC1)C(C)=O` the figure was -1.76% [at 23.5 µM].
The figure for `Cc1cccc(NC(=O)Nc2ccc3c(c2)C(=O)N(C)[C@@H]2CC[C@H](CC(=O)NCc4ccccc4Cl)O[C@H]2CO3)c1` is -6.91%; for `COc1ccc(OC)c(Nc2cc(C)nc3ccc(C)cc23)c1` it is -11.7%.
With `C/C=C/c1ccc([C@H]2[C@@H](CO)N(C(=O)COC)[C@H]2CNC(=O)CC)cc1` the figure was -8.03%.
Consider `CCC(=O)N(C)C[C@@H]1[C@@H](c2ccccc2)[C@H](CO)N1Cc1cccnc1`, for which the “activity change, negative = cytotoxicity” value is -14.6% [at 23.5 µM].
With `COc1ccc(S(=O)(=O)N(C)C[C@@H]2Oc3ncc(/C=C/c4ccccc4)cc3C(=O)N([C@@H](C)CO)C[C@@H]2C)cc1` the figure was -17.3%; with `CNC(=O)C[C@H]1CC[C@@H]2[C@H](COc3ccc(NC(=O)Nc4ccccc4)cc3C(=O)N2C)O1`, 3.51%; with `CN1C(=O)c2cc(NC(=O)C3CCOCC3)ccc2OC[C@H]2O[C@H](CC(=O)NCc3ccc4c(c3)OCO4)CC[C@@H]21`, -11.5%.
With `CCCNC(=O)C[C@H]1CC[C@H]2[C@@H](COc3ccc(NC(=O)c4cc(F)cc(F)c4)cc3C(=O)N2C)O1` the figure was 1.72%.
The figure for `CC(=O)Oc1ccc2c(c1)C(=O)c1ccccc1CO2` is 2.59%; for `CCN(C[C@H]1N[C@@H](CO)[C@@H]1c1ccc(C2=CCCC2)cc1)C(=O)c1ccncc1` it is -36.7%.
`CNC(=O)C[C@H]1CC[C@@H]2[C@@H](COc3ccc(NC(=O)Nc4ccc(Cl)cc4)cc3C(=O)N2C)O1`: the “activity change, negative = cytotoxicity” value is 2.16% [at 23.5 µM].
Consider `C[C@@H]1CN([C@H](C)CO)C(=O)c2cc(-c3cccc(C#N)c3)cnc2O[C@H]1CN(C)C(=O)C1CCC1`, for which the “activity change, negative = cytotoxicity” value is 5.68%.
The figure for `COc1cccc(C(=O)Nc2ccc3c(c2)C(=O)N(C)[C@H]2CC[C@H](CC(=O)NCc4ccc(F)cc4)O[C@@H]2CO3)c1` is 5.32%.
With `c1ccc(CCNc2nnnn2-c2ccccc2)cc1` the figure was -6.71%.
The figure for `CCN(C[C@@H]1[C@@H](c2ccccc2)[C@H](CO)N1C(C)=O)C(=O)NC(C)C` is -5.38%; for `COc1ccc2[nH]c(=O)c(COC(=O)c3ccco3)cc2c1` it is -0.84%; for `COCC(=O)N(C[C@H]1[C@H](c2ccccc2)[C@H](CO)N1C(=O)NC(C)C)C(C)C` it is -14.9% [at 23.5 µM].
In the case of `CN(c1ccccc1)S(=O)(=O)c1ccc(C(=O)Nc2cccc(S(=O)(=O)N3CCOCC3)c2)cc1`, the “activity change, negative = cytotoxicity” value was -26.8%.
Regarding `C[C@@H]1CN([C@H](C)CO)S(=O)(=O)c2ccc(/C=C/c3ccccc3)cc2O[C@@H]1CN(C)C(=O)c1cccnc1`, the “activity change, negative = cytotoxicity” value is -30%.
The figure for `C[C@H](CO)N1C[C@H](C)[C@@H](CN(C)CC2CCCCC2)Oc2c(NS(=O)(=O)c3cccs3)cccc2C1=O` is 11%; for `COCC(=O)N(C)C[C@H]1Oc2cc(-c3ccc(C#N)cc3)ccc2S(=O)(=O)N([C@H](C)CO)C[C@H]1C` it is 12.3%.
`CCNC(=O)C[C@H]1CC[C@H]2[C@@H](COc3ccc(NS(C)(=O)=O)cc3C(=O)N2C)O1`: the “activity change, negative = cytotoxicity” value was -12.4%.
